The source of these data is PubChem BioAssay (NCI).

The panel holds about 83,000 compounds, 20% with a hit somewhere; the sample as a whole holds those more often.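 Plates (96-well) were seeded with cells, treated with compound at one concentration, and incubated for 48 hours before percent growth was determined.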 Unmarked numbers belong to inactive results. Active and inactive are the calls of the source.

For this assay, the system named is A498 renal. Nature of the assay: NCI-60 one-dose screen, 48 h (100 = growth as untreated, 0 = no growth, -100 = all killed). The following applies: 10 µM unless noted. As for the experimental part:
Growth inhibition of the A498 human tumor cell line is measured as a screen for anti-cancer activity. Cells are grown in 96 well plates and exposed to the test compound for 48 hours. Compounds are tested at a single concentration, which is 10^-5 M for most compounds. The reported endpoint is percent growth (GI% or GIPRCNT), where numbers from 0 - 100% represent growth inhibition, and numbers from -100% - 0 represent cell death. For example, a value of 40 represents 60% growth inhibition. A value of 0 means no net growth occurred over the course of the experiment. A value of -40 indicates 40% of cells at the beginning of the experiment died by the end of the experiment. A value of -100 means all cells are dead at the end of the experiment.
NCI-60 Human Tumor Cell Lines Screen was performed using the standard one-dose NCI protocol, which is described in more detail at https://dtp.cancer.gov/discovery_development/nci-60/default.htm.
Compounds with GIPRCNT values below 10 were considered active. Activity score was based on GIPRCNT using the following formula: […]
Score is 0 for GIPRCNT values of 100 or above, 50 for GIPRCNT values of 0, and 100 for GIPRCNT values of -100.
In the case of `Cc1nc(C)c(-c2nn3c(-c4cccc(F)c4)nnc3s2)s1`, the growth was 67.5%. Turning to `NC(=O)c1c(NC(=O)c2ccccn2)sc2c1CCC(=O)C2`, the growth was 86.1%. In the case of `Nc1c(C(=O)c2ccccc2)nnc2ncnn12`, the growth is 71.2%. The same measure for `C=C1C(=O)O[C@H]2[C@H]1CC/C(Cn1cc(CNCCc3c[nH]c4ccc(Cl)cc34)nn1)=C\CC[C@@]1(C)O[C@@H]21`: 90%. Consider `CC(C)(C)Nc1c(-c2c3ccccc3cc3ccccc23)nc2ccccn12`, for which the growth is 88.2%.

With `O=C1NN(C(=O)c2ccc(O)cc2)C(c2ccccc2)=N/C1=C\c1cn(-c2ccccc2)nc1-c1ccccc1`, the growth was 88.8%.

With `c1ccc2c(c1)ncn2-c1nc2ccccc2n2c1nc1ccccc12`, the growth was 82.4%.

Consider `CCOC(=O)C1=C(C)NC(SCc2nnc(-c3ccc(Cl)cc3)o2)=NC1c1ccc(Cl)cc1Cl` (stereo not given), for which the growth is 77.7%. The same measure for `O[C@H]1CO[C@H]2[C@@H]1OC[C@@H]2Oc1ccc(Nc2ccnc(Nc3ccc(O[C@H]4CO[C@H]5[C@@H]4OC[C@@H]5O)c(Cl)c3)n2)cc1Cl`: 22.7%; for `O=C1c2cccc3c(-c4ccc(-c5nc6c7ccccc7c7ccccc7c6[nH]5)cc4)ccc(c23)C(=O)N1CCN1CCNCC1`: 107%; for `[2H]c1nc(Nc2ncc(F)c(-c3cc(F)c4nc(C)n(C(C)C)c4c3)n2)c([2H])c([2H])c1CN1CCN(C([2H])([2H])C([2H])([2H])[2H])CC1`: 44.3%. `O=C(C[C@@]1(O)C(=O)Nc2c(Cl)ccc(Cl)c21)c1ccc(C2CC2)cc1`: the growth is -32.7% (active).

Turning to `COc1ccc(/C=C2\C=C(c3ccccc3)N(CCc3ccccc3)C2=O)cc1OC`, the growth was -75.4% (active). `Cc1cccc(-c2cc(O)c(C(=O)N3CCOCC3)s2)c1`: the growth is 26.7%. The same measure for `C=C1C(=O)O[C@H]2[C@H]1CC/C(COC(=O)/C=C/C(=O)NCc1ccc(Cn3c(=O)sn(-c4ccccc4)c3=O)cc1)=C\CC[C@@]1(C)O[C@@H]21`: 97.1%; for `COc1cc2oc(-c3cccc(C(=O)Nc4ccc(C)cc4)c3)cc(=O)c2c(OC)c1OC`: 6.03% (active); for `CC1=NN(c2cccc(Cl)c2)C(=O)/C1=C\c1cn(CC(O)CN2CCCCC2)c2ccccc12` (stereo not given): 80.2%. For the molecule `c1ccc2c(c1)nc(-n1ccnc1)c1nc3ccccc3n12`, the growth was 79.7%. The value for `CO/C(=C1/NC(=O)C(Cc2ccc(O)c(Br)c2)N(C)C(=O)C(C)NC(=O)CCC/C=C(\C)CCC(C)OC1=O)c1ccccc1` (stereo not given) was -63.7% (active); that for `CC(C)c1ccc(C(=O)OC(=O)c2ccc(C(C)C)cc2)cc1` was 92.1%; that for `CC(C)(C)CC(C)(C)Nc1c(-c2ccc(-c3ccccc3)cc2)nc2cnccn12` was 75.9%. The value for `C[C@@H]1C(=O)N(C[C@H](Cc2ccccc2)N(Cc2ccccc2)Cc2ccccc2)[C@]1(Cc1ccccc1)C(=O)OC(C)(C)C` was 8.49% (active); that for `CN(C)c1ccc2cc(-c3ccc(Cl)c(Cl)c3)c(N)nc2c1` was 40.9%.

For the molecule `COc1cc(/C=C/C(=O)c2cccc(-n3cc(-c4ccc(Cl)cc4)[nH]c3=O)c2)cc(OC)c1OC`, the growth is 110%. As for `Cc1nc(Nc2cccc(NC(=O)Nc3ccc(Cl)cc3)c2)c2ccccc2n1`, the growth is 81.8%. The same measure for `COC(=O)c1ccc(CSc2nnc(-c3ccncc3)o2)cc1`: 120%. The same measure for `Cc1c2c(cn1Cc1ccccc1)CCc1cn(C)nc1-2`: 97.5%; for `CCN(CC)CC(=O)Nc1cccc(C(=O)OC(C)C)c1`: 140%. In the case of `COc1cc(/C=C/c2nc(Nc3ccc(S(=O)(=O)Nc4cc(C)on4)cc3)c3ccccc3n2)ccc1O`, the growth is 95.2%. The same measure for `Clc1ccc(/C=N\N=c2\scc(-c3ccc(Cl)cc3)n2/N=C/c2ccc(Cl)cc2)cc1`: 92.1%. `CN(C)c1ccc2cc(-c3ccccc3F)c(N)nc2c1`: the growth was -7.09% (active). On to `Fc1ccc(Nc2nc3nonc3nc2Nc2ccc(F)cc2)cc1`, for which the growth is -41.1% (active). On to `CC(C)(O)c1cccc(F)c1`, for which the growth was 97%.

Regarding `CCN(CC)CCOC(=O)Nc1ccccc1Cl`, the growth is 114%. For the molecule `O=C1N(c2ccccc2)C(=S)N[C@]12[C@H](c1ccccc1)C1CCCN1[C@]21C(=O)NC2C=CC(Cl)=C[C@H]21` (stereo not given in full), the growth is 107%. The value for `Cc1nn(Cc2ccccc2)cc1C(=O)Nc1sc2c(c1C(N)=O)CCC(=O)C2` was 108%; that for `O=[N+]([O-])c1ccc2[nH]cc(-c3c4ccsc4cc4[nH]c5ccc([N+](=O)[O-])cc5c34)c2c1` was -16.6% (active); that for `O=c1ccn(C2OC(F)(CO)C(O)C2F)c(=O)[nH]1` (stereo not given) was 68.5%. The value for `O=C(Nc1ccc(N2CCCCC2)c(Cl)c1)c1ccc(Br)o1` was 102%; that for `C=C1C(=O)O[C@H]2[C@H]1CC/C(COC(=O)/C=C\C(=O)NCc1ccc(Cn3c(=O)sn(CCCI)c3=O)cc1)=C\CC[C@@]1(C)O[C@@H]21` was -17.6% (active).
